Test results as given in PubChem BioAssay.
A number with no mark means an inactive call. For part of these data: Results with a measured potency or affinity are listed apart. Active and inactive are the calls of the source. Unless noted, no rule for the calls is given here.

How the values were obtained:
[1] = antimalarial activity against Dd2 strain (AID 2302;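 active = growth inhibition above 50% at the single 2 µM test dose, taken to imply half-maximal potency below 2 µM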;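 also: 0% = DMSO untreated growth and 100% = chloroquine plus artemisinin killed control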); conditions: P. falciparum Dd2 in RBCs, LDH growth readout, 72 h; at 2 µM; active compounds read high
[2] = HepG2 cytotoxicity, primary screen, cytotoxicity control for P. falciparum antimalarial project, cell-based, ATP luminescence (AID 2303;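 active = inhibition above 50%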;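 also: 0% = DMSO wells and 100% = digitonin-killed cells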); conditions: HepG2 viability, 24-48 h, at 10 µM, active compounds read high
[3] = biological target: L-lactate dehydrogenase (Plasmodium falciparum (isolate CDC / Honduras)) (UniProt Q27743); test: PfLDH activity inhibition – cell lysate, 3D7 strain, counter-screen for P. falciparum growth inhibition project (AID 2304);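 also: 0% = vehicle and 100% = reference inhibitor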; conditions: P. falciparum 3D7 crude extract, LDH APAD/NBT absorbance; at 2 µM; active compounds read high
[4] = inhibition of 3D7 malaria parasite growth – strain 3D7 (AID 2306);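 also: 0% = DMSO wells and 100% = chloroquine plus artemisinin control wells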; conditions: P. falciparum 3D7 erythrocytic growth, LDH absorbance, 72 h; at 2 µM; active compounds read high
[5] = biological target: Calcium-dependent protein kinase 1 (Plasmodium falciparum (isolate 3D7)) (UniProt P62344); test: PfCDPK1 kinase inhibitors, biochemical, TCAMS library (AID 1159585; cut-off not given, nearly all actives have IC50 up to about 0.98 µM;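 also: inhibitors leave more ATP so luminescence rises with inhibition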); conditions: recombinant PfCDPK1, Kinase-Glo ATP depletion luminescence
[6] = biological target: Plasmodium falciparum protein kinase 6 (PK6, PF3D7_1337100) (UniProt Q8IDW1); test: PfPK6 kinase inhibitors, biochemical, TCAMS library (AID 1159586); conditions: recombinant PfPK6, Kinase-Glo ATP depletion luminescence
[7] = biological target: Protein kinase 7 (PK7), Plasmodium falciparum 3D7 (PF3D7_0213400) (UniProt Q7YTF7); test: inhibition of Plasmodium PK7 catalytic activity – biochemical, TCAMS antimalarial set, Kinase-Glo luminescence (AID 1159587); conditions: recombinant PfPK7, Kinase-Glo ATP depletion luminescence
[8] = biological target: Calcium-dependent protein kinase 4 (Plasmodium falciparum (isolate 3D7)) (UniProt Q8IBS5); test: PfCDPK4 kinase inhibitors, biochemical, TCAMS library (AID 1159588; cut-off not given, nearly all actives have IC50 up to about 0.91 µM); conditions: recombinant PfCDPK4, Kinase-Glo ATP depletion luminescence
Sequence of Calcium-dependent protein kinase 4 (Plasmodium falciparum (isolate 3D7)) (Q8IBS5 whole entry, looked up): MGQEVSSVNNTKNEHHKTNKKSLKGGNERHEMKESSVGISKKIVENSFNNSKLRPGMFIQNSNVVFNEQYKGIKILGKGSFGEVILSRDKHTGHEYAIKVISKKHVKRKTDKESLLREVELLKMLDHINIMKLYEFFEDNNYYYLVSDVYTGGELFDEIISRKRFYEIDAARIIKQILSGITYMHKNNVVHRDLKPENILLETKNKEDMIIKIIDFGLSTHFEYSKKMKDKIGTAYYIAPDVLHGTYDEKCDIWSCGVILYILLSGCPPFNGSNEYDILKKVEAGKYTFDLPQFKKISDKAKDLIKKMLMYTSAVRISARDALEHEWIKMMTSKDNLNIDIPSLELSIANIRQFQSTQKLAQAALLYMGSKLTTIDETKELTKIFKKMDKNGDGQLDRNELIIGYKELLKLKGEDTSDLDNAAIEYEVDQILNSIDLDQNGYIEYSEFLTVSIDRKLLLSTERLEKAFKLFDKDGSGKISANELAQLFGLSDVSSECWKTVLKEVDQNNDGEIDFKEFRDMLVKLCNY

Sequence of Protein kinase 7 (PK7), Plasmodium falciparum 3D7 (PF3D7_0213400) (Q7YTF7 1-343): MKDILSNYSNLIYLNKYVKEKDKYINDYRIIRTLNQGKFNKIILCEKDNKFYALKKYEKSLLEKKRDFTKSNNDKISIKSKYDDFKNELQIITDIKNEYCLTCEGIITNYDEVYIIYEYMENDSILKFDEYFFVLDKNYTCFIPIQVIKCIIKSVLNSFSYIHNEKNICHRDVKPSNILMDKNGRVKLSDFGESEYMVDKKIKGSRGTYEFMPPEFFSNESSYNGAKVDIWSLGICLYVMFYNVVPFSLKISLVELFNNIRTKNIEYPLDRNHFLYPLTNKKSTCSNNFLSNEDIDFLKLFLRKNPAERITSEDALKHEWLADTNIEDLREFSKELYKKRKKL
Sequence of Calcium-dependent protein kinase 1 (Plasmodium falciparum (isolate 3D7)) (P62344 whole entry, looked up): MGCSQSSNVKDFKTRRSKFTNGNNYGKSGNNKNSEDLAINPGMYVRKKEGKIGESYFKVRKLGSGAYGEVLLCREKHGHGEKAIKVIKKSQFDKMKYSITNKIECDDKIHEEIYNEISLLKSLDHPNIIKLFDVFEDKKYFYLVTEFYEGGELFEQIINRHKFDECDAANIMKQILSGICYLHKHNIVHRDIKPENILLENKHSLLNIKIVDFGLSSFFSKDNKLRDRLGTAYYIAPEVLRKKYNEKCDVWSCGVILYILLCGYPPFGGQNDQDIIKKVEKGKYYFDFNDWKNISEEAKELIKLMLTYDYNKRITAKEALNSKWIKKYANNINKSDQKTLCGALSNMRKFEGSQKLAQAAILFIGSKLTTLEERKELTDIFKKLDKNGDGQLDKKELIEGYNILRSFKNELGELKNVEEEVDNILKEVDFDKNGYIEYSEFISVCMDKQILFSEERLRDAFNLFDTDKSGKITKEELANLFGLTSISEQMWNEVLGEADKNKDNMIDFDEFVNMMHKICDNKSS
Sequence of Plasmodium falciparum protein kinase 6 (PK6, PF3D7_1337100) (Q8IDW1 1-305): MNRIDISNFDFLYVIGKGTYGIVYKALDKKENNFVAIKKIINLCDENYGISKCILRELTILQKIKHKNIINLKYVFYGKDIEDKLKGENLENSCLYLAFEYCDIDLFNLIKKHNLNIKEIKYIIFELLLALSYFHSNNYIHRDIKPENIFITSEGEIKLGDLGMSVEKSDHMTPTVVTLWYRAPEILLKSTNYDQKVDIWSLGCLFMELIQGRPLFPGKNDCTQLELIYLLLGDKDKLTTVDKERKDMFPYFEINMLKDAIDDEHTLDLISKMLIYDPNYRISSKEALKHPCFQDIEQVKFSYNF
Sequence of L-lactate dehydrogenase (Plasmodium falciparum (isolate CDC / Honduras)) (Q27743 whole entry, looked up): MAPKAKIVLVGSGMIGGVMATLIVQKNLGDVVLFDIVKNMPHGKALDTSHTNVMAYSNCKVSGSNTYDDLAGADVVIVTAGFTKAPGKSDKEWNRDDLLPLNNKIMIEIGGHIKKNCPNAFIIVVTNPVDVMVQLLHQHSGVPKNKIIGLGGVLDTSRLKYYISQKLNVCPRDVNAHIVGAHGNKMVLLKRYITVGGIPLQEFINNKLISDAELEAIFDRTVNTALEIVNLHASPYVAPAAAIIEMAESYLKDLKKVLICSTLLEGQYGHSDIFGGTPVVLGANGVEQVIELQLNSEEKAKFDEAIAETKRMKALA

| Compound | growth inhibition [1] | inhibition [2] | inhibition [3] [%] | growth inhibition [4] | outcome [5] | outcome [6] | outcome [7] | outcome [8] |
| --- | --- | --- | --- | --- | --- | --- | --- | --- |
| COc1ccc(NC(=O)Nc2ccc(-c3ccccc3)cc2)cc1Cn1nc(Cl)c(N2CCCNCC2)cc1=O | 84% (active) | 18% | 0 | 102% (active) | inactive | inactive | inactive | inactive |
| COC(=O)c1ccc(CCC(C)NCC(O)c2cccc(Cl)c2)cc1 (configuration not stated) | 94% (active) | -4% | 1 | 100% (active) | inactive | inactive | inactive | inactive |
| CC=CC(=O)N1CCN(c2nccc(-c3ccc(C(C)(C)C)cc3)n2)CC1 | 70% (active) | 20% | 0 | 95% (active) | inactive | inactive | inactive | inactive |
| COc1ccc(-c2cccc(NC(=O)c3cccc(Cl)c3)c2)cc1CN1CCN(C)CC1 | 48% | 27% | 1 | 101% (active) | inactive | inactive | inactive | inactive |
| Cc1n[nH]c(C)c1C1CCN(CC2CCC(NC(=O)/C=C/c3ccc(Cl)c(Cl)c3)CC2)CC1 (configuration not stated) | 53% (active) | 15% | 3 | 101% (active) | inactive | inactive | inactive | inactive |
| O=c1[nH]c(NCCCNCc2cc3c(Cl)cc(Cl)cc3[nH]2)nc2ccsc12 | 11% | 62% (active) | 0 | 96% (active) | inactive | inactive | inactive | inactive |
| COc1ccc(-c2ccc3c(-c4ccc(F)cc4)cnc(N)c3c2)cn1 | 86% (active) | 4% | -5 | 99% (active) | inactive | inactive | inactive | inactive |
| CC(C)(C)c1ccc(-c2cc(C(=O)N[C@@H](CO)C(=O)O)on2)cc1 (tested in a mixture with another compound) | -2% | 1% | -1 | 87% (active) | inactive | inactive | inactive | inactive |
| Cn1cnc(CCNC(=O)c2ccc(-c3ccc(-c4nc5ccc(F)cc5[nH]4)cc3)cc2)c1 | 15% | 17% | 0 | 92% (active) | inactive | inactive | inactive | inactive |
| O=C(Nc1ccnc(N2C[C@H]3C[C@@H]2CN3Cc2cccc(O)c2)c1)c1ccc(F)cc1 | 0% | 2% | 4 | 92% (active) | inactive | inactive | inactive | inactive |
| CN(C)CCOc1ccc(/C(=C(/CCCn2ccnc2)c2ccccc2)c2ccc(O)cc2)cc1 | 99% (active) | 13% | 3 | 101% (active) | inactive | inactive | inactive | inactive |
| Cc1cc(C(=O)N(Cc2ccc(-c3ccc(CNCCc4ccc(S(C)(=O)=O)cc4)cn3)cc2)C(C)CN(C)C)ccc1[N+](=O)[O-] (configuration not stated) | 46% | 17% | -1 | 99% (active) | inactive | inactive | inactive | inactive |
| Cc1cc(CN2CC[C@H](NC(=O)c3ccc(Cl)c(Cl)c3)C2)ccc1OCCN1CCNCC1 | 1% | 15% | -1 | 94% (active) | inactive | inactive | inactive | inactive |
| Cc1cc2c(cc1C(F)(F)F)N(C(=O)Nc1cc(C(=O)NC3CCN(Cc4ccccc4)C3)cc(C(F)(F)F)c1)CC2 (configuration not stated) | 97% (active) | 22% | 0 | 101% (active) | inactive | inactive | inactive | inactive |
| CCN(CCO)Cc1ccc(-c2ccc(NS(=O)(=O)c3cccc4cccnc34)cc2)cc1 | 16% | 25% | 2 | 92% (active) | inactive | inactive | inactive | inactive |
| COc1ccc2ncc(F)c(CCN3C[C@H](CNCc4cc(F)c5c(c4)NC(=O)CO5)[C@H](O)C3)c2n1 | 23% | 3% | -7 | 94% (active) | inactive | inactive | inactive | inactive |
| CN1CCCN(Cc2cccc(-c3cccc(NC(=O)c4ccc(C#N)cc4)c3)c2)CC1 | 4% | 7% | 1 | 89% (active) | inactive | inactive | inactive | inactive |
| Oc1ccccc1Nc1nc(NCc2ccco2)c2ccccc2n1 | 71% (active) | 0% | 3 | 99% (active) | inactive | inactive | inactive | inactive |
| Cn1nc(-c2ccc(NC(=O)Nc3cc(C(F)(F)F)ccc3F)c(F)c2)c2cnc(NCCCN3CCOCC3)nc21 | 62% (active) | 31% | 3 | 100% (active) | inactive | inactive | inactive | inactive |
| CC(C)[C@H](NC(=O)c1ccc(O)c(-c2ccc(Cl)c(Cl)c2)c1)C(=O)NCCN1CCCC1 | 83% (active) | 4% | 4 | 98% (active) | inactive | inactive | inactive | inactive |

| Compound | growth inhibition [1] | inhibition [2] | inhibition [3] [%] | growth inhibition [4] | outcome [5] | outcome [6] | outcome [7] | outcome [8] |
| --- | --- | --- | --- | --- | --- | --- | --- | --- |
| CC(C)Nc1nc(NCCc2cnc[nH]2)nc(Nc2ccc(Oc3ccccc3)cc2)n1 | 9% | -3% | 1 | 95% (active) | inactive | inactive | inactive | inactive |
| Cc1ccnc(NC(c2cccc(OCc3ccccc3)c2)c2ccc3cccnc3c2O)c1 (configuration not stated) | 88% (active) | 26% | -2 | 95% (active) | inactive | inactive | inactive | inactive |
| CCOc1ccc(NC(C)=O)c(O)c1 | 0% | 6% | -1 | 96% (active) | inactive | inactive | inactive | inactive |
| Fc1ccc2c(NN=Cc3ccccc3F)ccnc2c1 | 99% (active) | 10% | -1 | 101% (active) | inactive | inactive | inactive | inactive |
| CC1=C(C(=O)Nc2cc3cn[nH]c3cc2F)C(c2cccc(O)c2F)CC(=O)N1 (configuration not stated) | 98% (active) | 1% | -2 | 97% (active) | inactive | inactive | inactive | inactive |
| CCN(CC)CCN(Cc1ccc(-c2ccc(C(F)(F)F)cc2)cc1)C(=O)Cn1c(CCc2cccc(F)c2F)nc(=O)c2ccc(C(F)(F)F)cc21 | 55% (active) | 19% | -2 | 99% (active) | inactive | inactive | inactive | inactive |
| c1ccc2c(C3CCN(CCCCOc4ccc5c(c4)CCN(C4CCC4)CC5)CC3)c[nH]c2c1 | 100% (active) | 80% (active) | -3 | 102% (active) | inactive | inactive | inactive | inactive |
| Cc1ccc(Nc2nccc(NCC(O)c3cccc(C)c3)n2)cc1 (configuration not stated) | 23% | 22% | 0 | 90% (active) | inactive | inactive | inactive | inactive |
| CC(=O)Nc1csc(-c2cnc(/C=C(\C)C[C@@H]3OC[C@H](C[C@@H]4O[C@H]4[C@@H](C)[C@H](C)O)[C@@H](O)[C@H]3O)o2)c1 | 8% | 1% | 0 | 94% (active) | inactive | inactive | inactive | inactive |
| O=[N+]([O-])c1cnc(Nc2ccccc2O)nc1Nc1ccccc1O | 80% (active) | 24% | -3 | 98% (active) | inactive | inactive | inactive | inactive |
| C[C@@H]1CN(c2cnn(Cc3ccc(NC(=O)Nc4ccc(F)cc4[N+](=O)[O-])cc3)c(=O)c2Cl)C[C@H](C)N1 | 10% | 4% | -2 | 89% (active) | inactive | inactive | inactive | inactive |
| COCCn1c(Sc2ccc(C#N)c([N+](=O)[O-])c2)nnc1-c1ccc(N(C)C)cc1 | 66% (active) | 2% | -6 | 89% (active) | inactive | inactive | inactive | inactive |
| O=C(Nc1cc(C(F)(F)F)cc(C(F)(F)F)c1)c1cccc([N+](=O)[O-])c1 | 15% | 23% | -2 | 93% (active) | inactive | inactive | inactive | inactive |
| O=C(/C=C/c1ccc(Cl)c(Cl)c1)NCCC(CN1CCC(c2c[nH]c3ccccc23)CC1)c1ccccc1 (configuration not stated) | 42% | 84% (active) | -6 | 100% (active) | inactive | inactive | inactive | inactive |
| COc1ccc2nc(-c3ccccc3)cc(NN=Cc3ccc([N+](=O)[O-])o3)c2c1 | 99% (active) | 90% (active) | -7 | 100% (active) | inactive | inactive | inactive | inactive |
| Nc1nc2ccc(S(=O)(=O)Nc3ccc(C(=O)N[C@@H](CCC(=O)O)C(=O)O)c(F)c3)cc2c(=O)[nH]1 | 16% | 37% | 4 | 97% (active) | inactive | inactive | inactive | inactive |
| CC(=O)c1cccc2cc(C(=O)NC3CCC(CCN4CCc5ccc(C#N)cc5C4)CC3)[nH]c12 (configuration not stated) | 17% | 12% | -4 | 100% (active) | inactive | inactive | inactive | inactive |
| CC1CCN(CC[C@H]2CCCN2S(=O)(=O)c2cccc(NC(=O)c3ccc(-c4ccc(Cl)cc4)o3)c2)CC1 | 65% (active) | 45% | 3 | 101% (active) | inactive | inactive | inactive | inactive |
| C[C@H]1CN(Cc2cccc(-c3cc(CNC(=O)c4cccc(CN5CCN(CCOc6ccccc6)CC5)c4)ccc3F)c2)CCN1 | 88% (active) | 59% (active) | 4 | 91% (active) | inactive | inactive | inactive | inactive |
